Screening results deposited in PubChem by National Center for Advancing Translational Sciences (NCATS).
An excerpt weighted towards active compounds, which were near 2.4% of everything screened.
D2 ag-1 – agonists of human D2 dopamine receptor | AID 485358 | P14416 | activation, % at 2 µM | 340,000 compounds, 0.53% hits | HEK293 T-REx D2 cells, calcium flux agonist mode;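 active means activation over 3 SD above normal in the single-dose calcium agonist read, cut at about 30% in these data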; further: 0% is about no effect
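Agonism is scored from calcium flux in a force-coupled, inducible HEK293 cell line expressing D2, read kinetically for 180 s after compound addition against dopamine controls.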
B2AR arrestin – recruits beta-arrestin to the human beta2-adrenergic receptor. beta-arrestin recruitment to beta2AR, cell-based reporter. Potency, µM (titrated, usually from 46.1 µM), inactives show at the top dose activation, actives largely listed as activators. 330,000 compounds, 0.02% hits. AID 492947; active means well fitted activation curve with a large enough effect; inconclusive means small, poorly fitted or top-dose-only effect;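 further: potency means the concentration at half of the fitted maximal effect; 0% = DMSO controls and full agonism = EC100 isoproterenol or metaproterenol; nearly all actives have a fitted effect of over 65% in size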
Target sequence (P07550 whole entry, looked up): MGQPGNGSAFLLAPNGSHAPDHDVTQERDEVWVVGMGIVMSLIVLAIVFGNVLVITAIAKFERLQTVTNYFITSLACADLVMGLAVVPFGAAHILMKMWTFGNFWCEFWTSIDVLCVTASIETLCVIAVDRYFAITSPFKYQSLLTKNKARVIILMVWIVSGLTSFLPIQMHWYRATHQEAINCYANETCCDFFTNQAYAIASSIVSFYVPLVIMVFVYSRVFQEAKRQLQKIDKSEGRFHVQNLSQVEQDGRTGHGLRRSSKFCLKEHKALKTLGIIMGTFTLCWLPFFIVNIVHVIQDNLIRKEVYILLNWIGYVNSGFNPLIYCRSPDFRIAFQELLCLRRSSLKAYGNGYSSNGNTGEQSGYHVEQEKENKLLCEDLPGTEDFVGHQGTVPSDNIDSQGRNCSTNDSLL
D2 PAM-1 – positively modulates the human D2 dopamine receptor allosterically; HEK293 T-REx D2, calcium flux, EC20 dopamine potentiation; potentiation, % at 10 µM; 340,000 compounds, 0.34% hits; AID 485347;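 active means potentiation over 3 SD above the plate norm, cut at about 30% in these data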; further: 0% is about no effect
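Using a no-wash calcium dye in inducible, force-coupled HEK293 Trex cells expressing D2, we tracked fluorescence each second for 180 s after compound, then for 180 s after EC20 dopamine to detect augmented signalling.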
D2 antag – antagonists of human D2 dopamine receptor; P14416; HEK293 TREx D2 cells, calcium flux, dopamine EC80; inhibition, % at 10 µM; 340,000 compounds, 2% hits; AID 485344; in the data active means inhibition above about 30%; inactive means below that, where a call was filed; further: 0% is about no effect
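Dopamine at EC80 is the agonist stimulus; test compounds precede it by 180 s. Calcium flux read kinetically in a force-coupled, inducible HEK293 T-REx D2 cell line.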
D2 ag-2 – human D2 receptor agonism in beta-arrestin assay; DiscoveRx PathHunter D2 beta-arrestin, luminescence, 90 min; 100% = 57 uM dopamine signal; activation, % (concentration not given with the values); P14416; 360,000 compounds, 0.084% hits; in the data active means activation above about 40%; inconclusive means between about 15% and that limit
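DiscoveRx PathHunter D2 beta-arrestin cells (2,100/well) attached overnight, then compound-stimulated 90 min at 37 C in HBSS/10 mM HEPES/0.1% Tween-20 buffer; beta-galactosidase complementation read by luminescence after 1 h at ambient temperature. Dopamine 57 uM final (EC100) as control.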
D2 PAM-2 – human D2 receptor positive allosteric modulation | DiscoveRx D2 beta-arrestin cells, luminescence, 90 min; 100% = 57 uM dopamine signal | potentiation, % (no concentration beside the values) | 360,000 compounds, 0.23% hits | AID 624464; in the data active means potentiation above about 50%; inconclusive means mostly about 30% to 49%
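PathHunter beta-arrestin assay in DiscoveRx D2 cells. Compounds were added with an EC20 of dopamine (50 nM final) for 90 min at 37 deg C. Luminescence was read 1 h after detection reagent, with 57 uM dopamine as the EC100 control.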
* = called active by the depositor; ? = inconclusive; · = no result shown.

SMILES	D2 ag-1	B2AR arrestin	D2 PAM-1	D2 antag	D2 ag-2	D2 PAM-2
COc1ccc([N+](=O)[O-])cc1NC(=O)Cn1ccsc1=N	1	-1%	-19	31*	4	-44
Cc1ccc(NC(=O)COc2ccccc2)c(NC(=O)c2ccccc2C)c1	·	·	·	·	-3	-6
COc1ccc(NC(=O)c2csc(Cc3ccc(Cl)cc3)n2)cc1	0	0%	-3	8	-4	-6
CC(C)(C)OC(=O)N[C@@H](Cc1ccccc1)C(=O)NCC1CCC(C(=O)N[C@@H](CCC(N)=O)C(=O)O)CC1 (stereo partly drawn)	2	-1%	4	1	0	1
COc1ccc(CNC(=O)c2ccc3c(c2)N(Cc2ccc(C)cc2)CCS3)cc1	0	·	-2	·	·	·
CS(=O)(=O)N(CC(=O)Nc1cccc([N+](=O)[O-])c1)c1ccccc1F	-1	0%	5	44*	-6	-5
COc1cc(NC(=O)CSc2nnnn2C2CCCC2)cc(OC)c1	-1	0%	-8	2	0	-9
COC(=O)/C=C1/S/C(=N/NC(=O)c2ccc(OC)cc2)NC1=O	0	1%	-4	-1	-5	-3
CC(C)CCn1c(O)c(N=NC(=O)c2ccco2)c2ccccc21	3	0%	-2	31*	-3	-7
O=Cc1cn(CCOc2ccccc2F)c2ccccc12	0	4%	3	-5	15	-19
CC(C)Cc1nn2c(=O)cc(COC(=O)c3ccc(NC(=O)c4cccs4)cc3)nc2s1	-3	·	10	·	·	·
Cc1cc(C)c(-c2csc(NC(=O)C3=COCCO3)n2)cc1C	-1	0%	3	32*	-1	-18
COc1ccc(CCNC(=O)CCn2cccc2)cc1OC	0	3%	-9	1	1	-7
CCOc1cccc(-c2c(C(=O)N/N=C/c3ccncc3)nnn2-c2nonc2N)c1	-1	-1%	0	-3	4	0
CCc1cc(C(=O)NCC(c2ccco2)N2CCCCC2)sc1C (stereo not drawn)	0	-1%	-31	39*	-4	-36
COCCNC(=O)CCc1nc2cccnc2n1Cc1ccc(OC)cc1	1	0%	0	-10	2	-4
COc1ccc(N(C)S(=O)(=O)c2cccc(C(=O)NCC(c3cccs3)N(C)C)c2)cc1 (stereo not drawn)	1	-1%	-24	46*	1	-37
CC(C)=CCN1CCN(Cc2cccn2-c2ccccn2)CC1CCO (stereo not drawn)	-2	0%	-5	99*	-6	-6
CC(C)Oc1ccc(/C=N/NC(N)=S)cc1	·	16µM*	·	·	0	-5
Cc1ccc(CNc2ccc(N3CCOCC3)cc2)s1	-1	0%	-10	8	2	18
CCCCOC(=O)/C(=C\c1ccc([N+](=O)[O-])o1)NC(=O)c1ccccc1	0	0%	36*	-14	0	15
COc1ccc([C@H]2CC(=O)C=C(c3cccc(CO)c3)C2)cc1OC	1	-1%	-4	6	1	-3
COc1ccc(C(=O)N2CC3(CC(c4ccc(Cl)cc4)=NO3)C[C@H]2C(=O)NCC(N)=O)cc1 (stereo partly drawn)	-1	0%	-2	-26	-1	-12
CCN(CC)CCCNC(=S)N1CCN(c2nc(-c3ccccc3)cs2)CC1	0	-1%	-9	33*	0	-14
C=CCNCCOc1cccc(Br)c1	·	0%	·	·	-2	-25
SMILES	D2 ag-1	B2AR arrestin	D2 PAM-1	D2 antag	D2 ag-2	D2 PAM-2
Cc1ccc(C(=O)Nc2ccc(SC(F)F)cc2)s1	·	-1%	-27	·	0	-24
OC(CNCc1ccccc1)COc1ccccc1 (stereo not drawn)	-1	-1%	3	11	0	-23
Cc1ccc(C(=O)c2coc3ccc(OCC(=O)O)cc23)cc1	0	0%	5	5	-3	-1
Cc1ccc(NC(=O)Nc2cc(S(=O)(=O)N(C)C)ccc2C)cc1	-2	0%	-28	37*	-6	-4
O=C(CCCN1C(=O)c2ccccc2C1=O)Nc1ccccn1	0	0%	2	4	1	8
O=[N+]([O-])c1ccc(N/N=C/c2ccccc2O)cc1	4	0%	4	36*	10	-28
COc1ccccc1NC(=O)N1CCCC1	0	0%	2	33*	0	-5
C=CCNC(=S)Nc1sc2c(c1C(=O)OCC)CCN(C(=O)OCC)C2	0	·	40*	-13	-1	-17
O=C(c1ccc(F)cc1)C1CCN(CCn2c(=O)[nH]c3ccccc3c2=O)CC1	1	0%	-21	58*	-5	-37
COc1cccc(CNC[C@H]2O[C@@H](n3cnc(C(N)=O)n3)[C@H](O)[C@@H]2O)c1OCc1ccc(F)cc1Cl	·	·	·	·	-5	·
CCSCc1nnc(SCC(=O)Nc2nc3ccccc3s2)n1C	0	0%	0	8	-2	5
COc1ccc(-c2csc(NC(=O)CN3C(=O)NC4(CCCC4)C3=O)n2)cc1	0	0%	-14	38*	1	2
COc1ccc(CN2CCC(=O)N([C@H](CO)c3ccccc3)CC2)cc1	0	0%	-11	52*	-2	-20
Cn1cccc1Cc1nnc(SCC(=O)NC2CCCC2)n1-c1ccc(F)cc1	2	0%	-1	36*	-3	2
Cc1ccc(N=Cc2sc(O)c3ccccc23)cc1	65*	-1%	-7	-6	12	-1
O=C(N/N=C/c1ccc(N2CCOCC2)cc1)c1ccccc1NS(=O)(=O)c1cccs1	1	0%	2	4	-3	3
O=C(CCNS(=O)(=O)c1cccs1)NC1CCN(Cc2ccccc2)CC1	1	0%	-34	41*	0	-12
O=C(N/N=C/c1ccccc1OC(F)F)C1=COCCO1	1	0%	-3	33*	1	1
O=C(/C=C1\NC2(CCCC2)Cc2ccccc21)N1CCOCC1	-1	-1%	1	1	0	-12
CC1=C(c2ccc(C(C)C)cc2)S(=O)(=O)NC1=NCc1ccc(OC(C)C)cc1	7	·	0	·	·	·
Nc1ncccc1OCc1cccc(C(F)(F)F)c1	0	0%	32*	-10	5	2
